± gives the standard deviation.
Assays:
[1] = test system: MILI (PIWIL2) piRISC loaded with L1MC piRNA (26 nt); assay: pre-steady-state target cleavage rate (min^-1); guide: L1MC piRNA 5'p-UAACUAAAUACUAUGCAAGCUGUAGG; higher = faster piRNA-guided slicing of the target;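 further: 1 nM active piRISC with 0.1 nM target library at 33 °C single turnover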
Procedure, shortened: (§1)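 Cleave-'n-Seq measured uncleaved targets by sequencing after a transcribed, DNA-blocked target RNA library […] was mixed with 1 nM active affinity-purified piRISC holding one synthetic guide, with or without 500 nM GTSF1 partner protein, at 33 °C in HEPES–potassium acetate buffer for 0–8 or 0–960 min. Counts were normalised to depth and to weakly complementary targets, three trials were pooled, and k3 was capped at 0.0001 min^-1. A burst-and-steady-state fit gave the pre-steady-state cleavage rate.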

[2] = test system: EfPiwi piRISC loaded with L1MC piRNA (26 nt); assay: pre-steady-state target cleavage rate (min^-1); auxiliary factor: 500 nM Ephydatia muelleri Gtsf1; guide: L1MC piRNA 5'p-UAACUAAAUACUAUGCAAGCUGUAGG; MIWI and MILI are mouse PIWI proteins and EfPiwi is from a freshwater sponge; tags in brackets are library labels; higher = faster piRNA-guided slicing of the target
Procedure, shortened: as §1

[3] = auxiliary factor: 500 nM mouse GTSF1
[4] = auxiliary factor: none (no GTSF1)

Sequence	pre-steady-state target cleavage rate [1, 3]	pre-steady-state target cleavage rate [1, 4]	pre-steady-state target cleavage rate [2]
UCCUCCUACAGCUUGCAUAGUAUUAUAGUUA	0.258 ± 0.019	0.00434 ± 0.0022	0.00777 ± 0.0033
UCCUCCUACUGGUUGCAUAGUAUUUAGUUA	0.226 ± 0.021	0.00818 ± 0.0021	0.1 ± 0.025
UCCUGGUAGAGCUAGCAUAGUAUUUAGUUA	0.216 ± 0.019	0.00986 ± 0.0028	0.00968 ± 0.0033
UCCUGCUACAGCUUGUAUAGUAUUUAGUUA	0.255 ± 0.015	0.00693 ± 0.0021	0.029 ± 0.0067
UCCUGGUACAGCUUGCAUAGUUAUUAGUUA	0.0387 ± 0.015	0.00509 ± 0.0027	0.00325 ± 0.0025
UCCUCCUACAGCUUGCAAAGUAUAUAGUUA	0.115 ± 0.015	0.00276 ± 0.0025	0.008 ± 0.0043
UCCUGGAUCAGCUUCCAAAGUAUUUAGUUA	0.0704 ± 0.0082	0.00341 ± 0.0024	0.00404 ± 0.0027
UCCUGGUACAGCUUGGAUAGUAAUUAGUUA	0.226 ± 0.057	0.00415 ± 0.0029	0.00316 ± 0.0025
UCCUGGAUGUGCUUGCAUAGUAUUAAGUUA	0.162 ± 0.025	0.00745 ± 0.0021	0.00372 ± 0.0032
UCCUGGUACAGCUUGCAUAGUAUUUAGUUG [g2:g24:cont:t1G]	0.218 ± 0.018	0.00995 ± 0.003	0.0182 ± 0.0065
UCCUGCUACAGCUUGCAUAGUAUUUGGUUA	0.27 ± 0.029	0.00697 ± 0.0023	0.00556 ± 0.0012
UCCUGCUACAGCAUGCAUAGUAUUAAGUUA	0.331 ± 0.043	0.00346 ± 0.0032	0.00828 ± 0.0024
UCCUGGUACAGCAUGCAUAGUAUUUAGUAA	0.163 ± 0.02	0.00467 ± 0.0031	0.00753 ± 0.0032
UCCUGGAUGUCCUCUGCAUAGUAUUUAGUUA	0.0405 ± 0.0082	0.00562 ± 0.0033	0.00412 ± 0.003
UCCUGGAUGAGCUUCAUAGUAUUUAGUUA	0.0977 ± 0.012	0.00515 ± 0.002	0.00394 ± 0.0033
UCCUGGAUGUCCUUACAUAGUAUUUAGUUA	0.0839 ± 0.012	0.00844 ± 0.002	0.00492 ± 0.0036
UCCUGGAACAGCUUUCAUAGUAUUUAGUUA	0.197 ± 0.021	0.00688 ± 0.0024	0.00631 ± 0.0025
UCCUGCUUCAGCUUGCAUAGUAUUUAGUUA	0.312 ± 0.019	0.0109 ± 0.0023	0.103 ± 0.025
UCCUCCUACAGCUUGCUUAGUUUUUAGUUA	0.0513 ± 0.01	0.00379 ± 0.0023	0.00738 ± 0.0023
UCCUGGAUGUGCUUGCAUAGUAUUUAAUUA	0.0357 ± 0.011	0.00315 ± 0.003	0.113 ± 0.038
UCCUGCUAUAGCUUGCAUAGUAUUUAGUUA	0.221 ± 0.017	0.00678 ± 0.0018	0.014 ± 0.0046
UCCUGCAACAGCUUGCAUAGUAUUUAGUUA	0.398 ± 0.028	0.0107 ± 0.0034	0.0741 ± 0.018
UCCUCCUACAGCUUCGCAUAGUAUUUAGUUA	0.282 ± 0.015	0.00644 ± 0.0025	0.121 ± 0.032
UCCUGGUAGUCCUUGCAUAGUAUUUAGUUA	0.126 ± 0.018	0.00932 ± 0.003	0.00556 ± 0.0026
UCCUGGUACAGCUAUGCAUAGUAUUUAGUUA	0.259 ± 0.016	0.0112 ± 0.0038	0.0292 ± 0.0094
UCCUGGAUCAGCUUGGAUAGUAUUUAGUUA	0.185 ± 0.013	0.00786 ± 0.0022	0.0092 ± 0.0025

Sequence	pre-steady-state target cleavage rate [1, 3]	pre-steady-state target cleavage rate [1, 4]	pre-steady-state target cleavage rate [2]
UCCUGGAACAGGUUGCAUUGUAUUUAGUUA	0.157 ± 0.014	0.00837 ± 0.0019	0.00526 ± 0.0019
UCCUGGUACAGCUUGCAUAGUAUUUAGUUUA	0.375 ± 0.028	0.0152 ± 0.005	0.0765 ± 0.024
UCCUGGAUCAGCUUGCAUAGUAUAAAGUUA	0.171 ± 0.018	0.00561 ± 0.0029	0.00752 ± 0.0027
UCCUGGAUCAGCUUGCAUAGUAUUUAGUCA	0.285 ± 0.019	0.0107 ± 0.0027	0.0102 ± 0.0044
UCCUGGAUCAGGUUGCAUAGUAUAUAGUUA	0.197 ± 0.017	0.00574 ± 0.0022	0.00644 ± 0.0033
UCCUGGUACAGCUUGCAUAGUAUUUGAGUUA	0.178 ± 0.034	0.00534 ± 0.0027	0.00306 ± 0.0023
UCCUGGUACAACUUGCAUAGUAUUUAGUUA	0.273 ± 0.023	0.012 ± 0.0031	0.017 ± 0.0059
UCCUGCUACAGCUUGCAUAGUAUCUUAGUUA	0.259 ± 0.027	0.00985 ± 0.0022	0.00633 ± 0.0017
UCCUGGUACAGCUUGCACAGUAUUUAGUUA	0.156 ± 0.013	0.0127 ± 0.0032	0.0505 ± 0.015
UCCUGGAUAAGCUUGCAUAGUAUUUAGUUA	0.276 ± 0.017	0.0122 ± 0.0029	0.0102 ± 0.004
UCCUCCUACAGCUUGCAUAGUUUUUAGUUA	0.0632 ± 0.011	0.00455 ± 0.0023	0.00894 ± 0.003
UCCUGGAUCAGCUUGCAUAGUAUUUGGUUA	0.245 ± 0.018	0.0139 ± 0.003	0.00498 ± 0.002
UCCUGGUACUGCUUGCUUAGUAUUUAGUUA	0.197 ± 0.015	0.0115 ± 0.0025	0.00909 ± 0.0033
UCCUCCUAGAGCUUGCAAAGUAUUUAGUUA	0.14 ± 0.0099	0.00516 ± 0.002	0.0214 ± 0.006
UCCUGGAACAGCUUGCAUAGUAUUAUAGUUA	0.149 ± 0.024	0.00335 ± 0.0027	0.0399 ± 0.015
UCCUGCUACUGCUUGCAUAGAAUUUAGUUA	0.045 ± 0.0093	0.00256 ± 0.002	0.00563 ± 0.002
UCCUGGAUGUCCUUGCAUAGUAUUUAGUAUA	0.191 ± 0.03	0.00617 ± 0.0026	0.00442 ± 0.0031
UCCUCCAACAGCUUGCAUAGUUUUUAGUUA	0.0522 ± 0.0087	0.00502 ± 0.0021	0.0119 ± 0.0041
UCCUGGUACAGCUUGCAUAGUCUUUAGUUA	0.152 ± 0.025	0.00831 ± 0.003	0.00738 ± 0.0024
UCCUGGAACAGCUUGCAAAGUAUAUAGUUA	0.116 ± 0.013	0.00404 ± 0.0021	0.00745 ± 0.0042
UCCUGGAACAGCUUGCUUAGUAAUUAGUUA	0.213 ± 0.019	0.00562 ± 0.0024	0.00639 ± 0.0027
UCCUGGAUGACCUUGCAUAGUAUUUAGUUA	0.177 ± 0.023	0.0057 ± 0.0024	0.0113 ± 0.0049
UCCUCCAACAGCUUGCAUUGUAUUUAGUUA	0.257 ± 0.018	0.00746 ± 0.0023	0.0205 ± 0.0058
UCCUCCUACAAGCUUGCAUAGUAUUUAGUUA	0.222 ± 0.016	0.00894 ± 0.0024	0.0104 ± 0.0039
UCCUGGAUCAGCUUGCAUAGUAUUCAGUUA	0.179 ± 0.024	0.00376 ± 0.0025	0.00509 ± 0.0019

Reference: the supplement of paper PMC10338343
